B-score data for 104 compounds are collected here from PubChem BioAssay AID602410 (Johns Hopkins Ion Channel Center, 2012).

Screen size: about 340,000 compounds; about 2,800 (0.82%) were called active.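 The calls were made as follows: active = B-score under library mean minus 4 SD, starting fluorescence ratio at most library mean plus 5 SD; inactive = the rest.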 The sample as a whole holds a higher share of actives than the screen did.

Chain of Potassium channel subfamily K member 3 (Homo sapiens) (O14649 whole entry, looked up): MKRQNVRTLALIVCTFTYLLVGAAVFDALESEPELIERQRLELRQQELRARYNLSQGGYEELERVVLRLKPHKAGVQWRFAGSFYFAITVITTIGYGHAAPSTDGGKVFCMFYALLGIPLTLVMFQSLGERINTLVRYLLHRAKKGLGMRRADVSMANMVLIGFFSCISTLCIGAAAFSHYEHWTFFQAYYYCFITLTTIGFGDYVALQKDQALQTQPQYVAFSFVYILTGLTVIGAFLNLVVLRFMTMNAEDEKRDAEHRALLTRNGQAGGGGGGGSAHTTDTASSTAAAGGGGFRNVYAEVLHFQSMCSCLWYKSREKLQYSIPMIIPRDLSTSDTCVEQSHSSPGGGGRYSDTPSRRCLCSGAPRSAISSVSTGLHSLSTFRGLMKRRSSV

This test has as its target Potassium channel subfamily K member 3 (Homo sapiens) (UniProt O14649). Kind of test: human KCNK3 channel inhibitors, primary screen, CHO cells, FluxOR thallium flux, B-score (AID 602410).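 As to B-score: more negative B-score means stronger inhibition of thallium flux through KCNK3.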 Particulars: FluxOR fluorescence, at 10 µM; hits give low values.
With `COc1ccc(N2CCN(CCNC(=O)Nc3cc(Cl)ccc3Cl)CC2)cc1`, the B-score entry was “inactive”. The same measure for `Cc1cc(C)nc(-n2nc(C)cc2NC(=O)c2ccc(F)cc2F)n1`: “inactive”; for `CC1(C)CC(N2CCN(C(c3ccccc3)c3ccccc3)CC2)=CC(=[N+]2CCCCC2)C1`: -8.86 (active); for `Cc1cc(C)cc(OCC(=O)O/N=C(\N)Cc2ccc([N+](=O)[O-])cc2)c1`: “inactive”.

In the case of `COc1ccccc1N(CCOc1ccccc1)S(=O)(=O)c1ccccc1`, the B-score is -10 (active).

Regarding `O=S(=O)(NC1CCCCC1N1CCCCC1)c1ccc(Cl)cc1` (centres undefined), the B-score entry is “inactive”. For `NS(=O)(=O)c1ccc(NC(=O)/C=C/c2ccccc2Cl)cc1`, the B-score entry was “inactive”. For the compound `FC(F)(F)c1cc(-c2ccco2)nc(NCc2ccc(Cl)cc2)n1`, the B-score was -8.85 (active). Then `CC(C)(C)c1nnc(N/N=C/c2ccc(O)cc2)n(N)c1=O`, with “inactive”; and `Cc1cc(C)c(C)c(S(=O)(=O)N[C@@H](C)C(=O)OC(C)C(=O)NC(N)=O)c1C` (some centres undefined), with “inactive”. Consider `C=C(C)c1cccc(C(C)(C)NC(=O)N2CCN(c3ncccn3)CC2)c1`, for which the B-score result was “inactive”. For `COc1ccc(CC(NC(C)=O)C(=O)N2CCN(C(=O)Nc3cccc(Cl)c3)CC2)cc1OC` (centres undefined), the B-score result is “inactive”. In the case of `CC(=O)c1ccccc1OCc1ccc(C(=O)c2ccccc2)cc1`, the B-score is -15.7 (active). On to `CCCCCCCC(=O)NC(Nc1ccccc1OC)C(Cl)(Cl)Cl` (centres undefined), for which the B-score result was “inactive”. Regarding `COc1ccccc1N1CCN(/N=C\C(Br)=C\c2ccccc2)CC1`, the B-score was -9.41 (active). The same measure for `Clc1ccc(CSc2nnc(/C=C/c3ccccc3)o2)c(Cl)c1`: “inactive”; for `COc1ccccc1C(=O)NCC(=O)NCCSc1ccc(Br)cc1`: “inactive”; for `O=C(COC(=O)/C=C/c1ccc(S(=O)(=O)N2CCCCCC2)cc1)NCc1ccccc1Cl`: “inactive”. Take `CCC(C)(C)NC(=O)C(c1ccc(O)cc1)N(Cc1ccco1)C(=O)CCC(=O)Nc1ccccn1` (centres undefined): the B-score result is “inactive”. In the case of `COc1ccc(S(=O)(=O)N(C)CC(=O)NCCCN2CCOCC2)cc1Cl`, the B-score entry was “inactive”. The same measure for `COc1ccc2c3c(c(=O)oc2c1OCC(=O)C(C)(C)C)CCCC3`: “inactive”. On to `CC1COc2ccccc2N1C(=O)c1cccnc1Cl` (centres undefined), for which the B-score entry was “inactive”. Then `O=C(CSc1nnc(-c2ccncc2)n1-c1ccc(Cl)cc1)Nc1ccc(C(=O)O)cc1`, with “inactive”; and `Cc1ccc(CSc2nsc(C)c2C#N)cc1`, with “inactive”; and `Cc1nc(N2CCOCC2)c2c(C)c(C(=O)Nc3ccc(C(F)(F)F)cc3)sc2n1`, with -8.85 (active). Then `Cc1ccc(C(=O)N2CCCC(c3ccccc3)=N2)cc1`, with “inactive”.

In the case of `O=C(Oc1ccccc1C(=S)N1CCCCC1)c1cc([N+](=O)[O-])cc([N+](=O)[O-])c1`, the B-score entry was “inactive”. Then `CC(=O)C1=C(C)NC(C)=C(C(C)=O)C1c1cn(-c2ccccc2)nc1-c1cccs1`, with “inactive”; and `COC(=O)C1=C(C(=O)OC)C(c2cc([N+](=O)[O-])ccc2O)c2sc(=O)[nH]c2S1` (centres undefined), with “inactive”. With `COc1cc(/C=C(\C#N)c2nc3ccccc3[nH]2)ccc1O`, the B-score is -8.85 (active). As to `CNS(=O)(=O)c1cccc(C(=O)NCC2CCCCC2)c1`, the B-score entry was “inactive”. With `Cc1cc(Nc2cccc(F)c2)n2ncnc2n1`, the B-score entry is “inactive”.

For the compound `O=C1C(Cl)=C(Oc2ccccc2)C(=O)c2ccccc21`, the B-score result is “inactive”.

As for `COc1ccc(Cc2nnc(N/N=C/c3ccccc3O)[nH]c2=O)cc1OC`, the B-score result is “inactive”. The same measure for `CC(C)CCNC(=O)C(C)N(C(=O)Cn1nnc(-c2ccc(F)cc2)n1)C1CCCC1` (centres undefined): -9.19 (active). `CSCc1cc(N(C)C)nc(SCc2ccc(Cl)cc2Cl)n1`: the B-score is -9.62 (active). As for `COc1cccc(-c2nn(C)c3sc(C(=O)N4CCN(c5ccccc5)CC4)cc23)c1`, the B-score result was “inactive”. Then `CCC(CC)C(=O)Nc1cc(C(=O)OC)cc(C(=O)OC)c1`, with “inactive”; and `Cc1cc(Br)ccc1NC(=O)c1sc2ncn(CC(=O)N3CCN(c4ccccn4)CC3)c(=O)c2c1C`, with “inactive”; and `O=S(=O)(c1cccs1)N1CCN(CCOc2ccccc2)CC1`, with “inactive”. Then `CCC1CCCCN1C(=O)Nc1cccc(NC(=O)N2CCCCC2CC)c1` (centres undefined), with -10.6 (active); and `O=C(c1ccccc1F)N(Cc1ccccc1)Cc1ccccc1`, with “inactive”; and `Cc1nn(CC(=O)Nc2ccc(N(C)C)cc2)c(C)c1[N+](=O)[O-]`, with “inactive”. The same measure for `CCCCC(NC(=O)c1cccc(Br)c1)C(=O)O` (centres undefined): “inactive”; for `COc1cc(C(=O)NCC(=O)N2CC=C(c3ccccc3)CC2)cc(OC)c1OC`: “inactive”. For the compound `Cc1ccc(F)c(NC(=O)CCc2ccccc2)c1`, the B-score result was “inactive”.

For `CONc1nc2nonc2nc1NOC`, the B-score result is “inactive”. The same measure for `Cc1cc(C)c2cc(CN(Cc3nnnn3Cc3ccc(F)cc3)C3CCCC3)c(=O)[nH]c2c1`: “inactive”; for `O=C(NCc1ccco1)C(=O)c1cn(CC(=O)N2CCCCCC2)c2ccccc12`: “inactive”. As to `N#C/C(=C\c1ccccc1)c1n[nH]c(Cn2cncn2)n1`, the B-score entry was “inactive”. The same measure for `CCOc1ccc(C(C)=O)cc1COC(=O)c1cnc(Cl)c(Cl)c1`: “inactive”; for `CCN1CCN(c2c(Cl)cccc2NC(=O)c2ccc(Br)o2)CC1`: “inactive”; for `COc1cccc(NC(=O)CN(C)C(=O)/C=C/c2cn(-c3ccccc3)nc2-c2cccs2)c1`: -10.7 (active). Regarding `CC(=O)c1ccc(NC(=O)C(C)NCc2ccc(Cl)cc2)cc1` (centres undefined), the B-score entry is “inactive”. For `O=C(Cn1nc(CNc2ccc(Cl)cc2)[n+]2c1CCCCC2)c1ccc(Cl)cc1`, the B-score result was “inactive”. The same measure for `Cn1ccnc1-c1nnn(-c2ccc(F)cc2)n1`: “inactive”; for `COc1cccc(NC(=O)C(Sc2nc3ccccc3c(=O)n2CC(C)C)c2ccccc2)c1` (centres undefined): “inactive”.

Consider `CC(C(=O)NCC1CCCCC1)N(C)Cc1cccc(Cl)c1` (centres undefined), for which the B-score is -8.9 (active). Then `CCOC(=O)N1CCC(N(CCOC)C(=O)Nc2ccc(C)c(C)c2)CC1`, with “inactive”; and `CCOC(=O)c1cccc(NC(=O)C2CCN(c3ncnc4c3nc3n4CCCCC3)CC2)c1`, with “inactive”; and `COc1ccc(CCNC(=O)c2ccccc2OCc2ccccc2)cc1`, with “inactive”. As for `Cc1c(S(=O)(=O)NC(C)c2ccccc2)c(=O)n(C)c(=O)n1C` (centres undefined), the B-score entry was “inactive”. The same measure for `Cc1nc(N2CCN(c3ccccn3)CC2)c2c(C)c(C(=O)Nc3ccc(F)cc3)sc2n1`: -13 (active).

For `CCN(CC(=O)Nc1ccc2c(c1)OCCO2)Cc1cc(=O)oc2cc(C)c(C)cc12`, the B-score was -8.72 (active).

Take `Cc1ccc(S(=O)(=O)NNC(=S)NC(C)(C)C)cc1`: the B-score result is “inactive”. The same measure for `c1ccc(CN=C2Nc3ccccc3CS2)nc1`: “inactive”; for `Cc1ccc(CSc2nc3[nH]ncc3c(=O)[nH]2)cc1`: “inactive”; for `Cc1cc(OC(=O)c2c(Cl)cccc2Cl)nc(C)n1`: “inactive”. Then `Cc1c(NC(=O)CCC2CCCCC2)cc(C(=O)N2CCOCC2)cc1[N+](=O)[O-]`, with “inactive”; and `O=C(c1c(F)cccc1Cl)N1CCN(c2ccccn2)CC1`, with “inactive”; and `C/C(=N/NC(=O)c1ccc(Br)o1)c1ccc(C)o1`, with “inactive”. Then `S=C(Nc1cccc(Br)c1)N1CCn2cccc2C1c1cccnc1` (centres undefined), with -9.52 (active); and `COc1ccc(C(CCNCc2ccccc2F)c2ccc(F)cc2)cc1` (centres undefined), with “inactive”; and `CC(C)N1CCC(NC(=O)Nc2ccccc2)CC1`, with “inactive”. Take `Cc1ccc(NC(=O)c2sc3nc(N)c(C#N)cc3c2N)cc1`: the B-score result is “inactive”. `CCOC(=O)c1c(N)sc2c1CCCC2=O`: the B-score result was “inactive”. As to `CCOC(=O)[C@@H]1[C@H]2COc3ccc(Br)cc3[C@H]2N2C(=O)N(c3ccc(C)cc3)C(=O)[C@@]12C`, the B-score result is “inactive”. As for `CCOc1ccc(Br)cc1S(=O)(=O)Nc1ccc(C(=O)OC(C)C(=O)N(C)c2ccccc2)cc1` (centres undefined), the B-score result is “inactive”. Turning to `Cn1nc(-c2ccc(Cl)cc2)c2cc(C(=O)NCc3ccco3)sc21`, the B-score is -13.2 (active). The same measure for `O=C(C(c1ccccc1)c1ccccc1)N1CCN(CC(O)COc2ccccc2)CC1` (centres undefined): “inactive”; for `CCc1ccccc1NC(=O)NCCN1CCCCC1`: “inactive”. The same measure for `O=C(NCCc1c[nH]c2ccccc12)c1cc2ccccc2oc1=O`: “inactive”; for `COC(=O)c1ccc(-n2cnc3ccccc32)nc1`: “inactive”. Then `COC(=O)c1ccc(CNC(=O)C2CCC(=O)N(Cc3ccccn3)C2)cc1` (centres undefined), with “inactive”; and `O=C(NCC(=O)N1CCCCCCC1)c1ccccc1Cl`, with “inactive”. As to `c1ccc(C(c2ccccc2)N2CCN(Cc3nnnn3C3CCCCC3)CC2)cc1`, the B-score was -10.8 (active). In the case of `CCc1nnc(NC(=O)c2cccc(S(=O)(=O)N(C)c3ccc(OC)cc3)c2)s1`, the B-score result is “inactive”. Then `Cc1cc2oc(=O)cc(CN(C)Cc3ccc(OC(F)F)cc3)c2cc1Cl`, with -10.4 (active); and `CCCCCOc1ccc(/C=C/C(=O)NCCc2nc3ccccc3[nH]2)cc1OC`, with “inactive”; and `CCc1cc(-c2n[nH]c(=S)n2CC(C)C)cs1`, with “inactive”. As to `CC(C)N(Cc1ccccc1)C(=O)COC(=O)c1cnccn1`, the B-score result was “inactive”.

Take `CCC(C)(C)NC(=O)c1cc([N+](=O)[O-])ccc1N1CCCCC1`: the B-score entry is “inactive”. With `COC(=O)CNS(=O)(=O)c1ccc(Cc2ccc(S(=O)(=O)NCC(=O)OC)cc2)cc1`, the B-score result is “inactive”. The same measure for `Cc1cc(OCC(=O)NC2CCN(C)CC2)ccc1[N+](=O)[O-]`: “inactive”. `COc1cc(C)c(Cl)cc1S(=O)(=O)n1ccnc1`: the B-score entry is “inactive”. As to `O=C(COC(=O)c1cccs1)NCc1cccs1`, the B-score entry was “inactive”. Turning to `O=C(Nc1ccccc1N1CCOCC1)c1ccncc1`, the B-score result is “inactive”. Then `Cc1nc2ccccc2cc1OCc1ccc(F)cc1`, with -11.4 (active); and `CCOC(=O)N1CCN(C(=O)c2ccc3c(c2)N(Cc2ccc(C)cc2)CCS3)CC1`, with “inactive”. For the compound `CC(CC(=O)O)CC(=O)NNC(=O)c1cccc(Br)c1` (centres undefined), the B-score result was “inactive”. The same measure for `[O-][n+]1ccc(OCc2ccccc2)cc1`: -9.05 (active); for `Oc1ccc(-c2nc3ccccc3nc2-c2ccc(O)cc2O)c(O)c1`: “inactive”. As to `Cc1[nH]c(C)c(S(=O)(=O)N2CCN(c3cccc(C(F)(F)F)c3)CC2)c1C(=O)N1CCCC1`, the B-score result is “inactive”. The same measure for `COc1ccccc1NC(=O)Nc1nc(CC(=O)Nc2ccccc2F)cs1`: “inactive”.
